Screening results: PubChem, The Scripps Research Institute Molecular Screening Center
This is a sample that favours compounds with a hit; in the whole collection about 1.3% have one here.
PKA-R2B activ: activates the human PKA-R2B holoenzyme complex. PKA-R2B holoenzyme dissociation, Cy5-IP20 fluorescence polarization; R2B truncated from residue 108, S112A mutant; 0% DMSO only, 100% 113 µM cGMP. activation, % at 11.4 µM. actives 0.079% (n = 340,000). AID 504700;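 active = activation above a cutoff set at the mean over all compounds plus 3 SD, cut at about 18% in these data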;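 also: higher means more holoenzyme dissociation and a rise in polarization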
PKA-R1A activ: activators of PKA-R1A complex; PKA-R1A dissociation, Cy5-IP20 fluorescence polarization; scaled: DMSO 0%, 113 µM cGMP 100%; activation, % at 11.4 µM; actives 0.083% (n = 340,000); AID 504707;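 active = percent activation above the mean of all tested compounds plus 3 SD, cut at about 19% in these data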;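 also: higher means more PKAc released from R1A so a rise in polarization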
IDE act: boosts human insulin-degrading enzyme activity in HEK cells. actives 0.073% (n = 340,000). FAbeta-B cleavage, fluorescence polarization; 0% vehicle, 100% cell-free pure enzyme wells. activation, % at 5.96 µM. P14735. AID 493087;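 active = activation above the mean of all tested compounds plus 3 SD, set per screening campaign, cut at about 17% in these data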
Target sequence (P14735 whole entry, looked up): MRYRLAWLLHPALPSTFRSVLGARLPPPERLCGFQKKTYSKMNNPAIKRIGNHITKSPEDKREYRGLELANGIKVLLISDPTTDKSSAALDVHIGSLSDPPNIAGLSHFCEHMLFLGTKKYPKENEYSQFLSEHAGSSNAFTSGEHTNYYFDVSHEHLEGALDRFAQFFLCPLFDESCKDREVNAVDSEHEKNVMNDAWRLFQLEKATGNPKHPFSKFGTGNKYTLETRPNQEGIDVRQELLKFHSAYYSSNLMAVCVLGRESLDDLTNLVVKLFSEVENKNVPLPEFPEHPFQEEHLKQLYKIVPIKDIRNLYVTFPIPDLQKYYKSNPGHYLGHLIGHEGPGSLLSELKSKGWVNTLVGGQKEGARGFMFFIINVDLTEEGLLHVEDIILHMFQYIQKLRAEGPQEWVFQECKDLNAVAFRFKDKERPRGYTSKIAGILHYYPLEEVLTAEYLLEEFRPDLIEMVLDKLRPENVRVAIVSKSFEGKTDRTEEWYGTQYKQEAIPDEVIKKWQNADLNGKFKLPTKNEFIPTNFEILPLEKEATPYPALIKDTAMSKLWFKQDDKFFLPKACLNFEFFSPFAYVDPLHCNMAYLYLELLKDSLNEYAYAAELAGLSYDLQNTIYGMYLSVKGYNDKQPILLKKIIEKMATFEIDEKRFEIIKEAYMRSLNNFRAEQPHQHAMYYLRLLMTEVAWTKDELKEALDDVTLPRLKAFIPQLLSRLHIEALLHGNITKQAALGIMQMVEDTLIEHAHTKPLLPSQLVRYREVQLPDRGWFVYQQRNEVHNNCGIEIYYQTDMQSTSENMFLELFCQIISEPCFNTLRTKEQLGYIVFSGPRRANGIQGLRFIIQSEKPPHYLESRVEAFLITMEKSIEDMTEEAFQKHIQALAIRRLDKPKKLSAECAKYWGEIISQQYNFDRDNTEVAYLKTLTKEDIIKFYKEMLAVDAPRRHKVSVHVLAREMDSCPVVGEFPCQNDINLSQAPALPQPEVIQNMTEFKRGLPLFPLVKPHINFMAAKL
eLon inh: inhibits E. coli Lon protease | P0A9M0 | purified E. coli Lon protease, fluorescence polarization | inhibition, % at 7.94 µM | actives 0.42% (n = 360,000) | AID 602123; in the data active = inhibition above about 13%, passing the limit was not always enough
Rin1-Abl PPI inh: inhibitors of human Rin1-Abl protein interaction; P00519+Q13671; AID 588664; actives 0.4% (n = 360,000); inhibition, % at 7.35 µM; TR-FRET Rin1/Abl binding, biochemical; in the data active = inhibition above about 5%, passing the limit was not always enough
IDE inh: cellular human IDE inhibition; P14735; HEK cells, FAbetaB cleavage, fluorescence polarization; inhibition, % at 5.59 µM; actives 0.41% (n = 320,000); AID 434962;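 active = percent inhibition above the average of all tested compounds plus 3 SD, set per screening campaign, cut at about 16% in these data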;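 also: IDE supplied by intact live HEK cells; FP after avidin binding of uncleaved biotin substrate so inhibition keeps polarization high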
E coli Lon conf: E. coli Lon inhibition confirmation | AID 602230 | purified E. coli Lon, fluorescence polarization | shares compounds with eLon inh | actives 31% (n = 1,400) | inhibition, % at 7.94 µM; in the data active = inhibition above about 16%
Large screens that a line does not name were inactive (follow-up assays come after a bar, where shown).

CC(NCCC(Cc1ccccc1)c1ccco1)c1ccccc1 (stereo unspecified)	eLon inh 17.6 | E coli Lon conf inactive
O=C(OCC(=O)N1CCCCC1)c1cc(NS(=O)(=O)c2ccc(Cl)c([N+](=O)[O-])c2)ccc1O	none
CN1Cc2c(N3CCOCC3)nc(SCc3ccccc3)c(C#N)c2CC1(C)C	eLon inh 44.7 | E coli Lon conf inactive
CCN(CC)c1nc(Oc2ccc(=O)[nH]n2)nc(N2CCOCC2)n1	none
CN(CCCC(=O)NCc1ccco1)S(=O)(=O)c1ccccc1	none
CCOC(=O)c1nc2nc(C)cc(=O)n2[nH]1	none
